Screening results as filed in PubChem BioAssay.
L3MBTL1 block = qHTS Assay for the Inhibitors of L3MBTL1. Lethal(3)malignant brain tumor-like protein 1 (Homo sapiens), Q9Y468. AlphaScreen L3MBTL1–H3K9me1 peptide binding. Potency, µM (titrated, usually from 57.1 µM), inactives show at the highest dose activity, negative = inhibition, hits mostly inhibitors. hit rate 0.66% among 230,000; also: nearly all actives have a fitted effect of over 60% in size
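Read-out is AlphaScreen signal from streptavidin donor and nickel chelate acceptor beads (10 ug/mL final each) bridging L3MBTL1 (50 nM) and biotinylated K9-monomethylated H3(1-15) peptide (75 nM), after 30 min compound exposure at room temperature.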
APE1 inh-1 = qHTS Assay for Inhibitors of the Human Apurinic/apyrimidinic Endonuclease 1 (APE1) | DNA repair nuclease/redox regulator APEX1 (Homo sapiens), P27695 | recombinant APE1, TAMRA/BHQ-2 abasic DNA cleavage fluorescence | Potency, µM (highest dose often 65.8 µM), for the others: top-dose activity change, negative = inhibition, usual class: inhibitors | hit rate 0.35% among 350,000;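 also: plate controls were vehicle for no effect and reference inhibitor for full effect; nearly all actives have a fitted effect of over 55% in size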
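Activity was derived from the fluorescence gain between first and third kinetic reads (60 s intervals, ex 525/em 598 nm) after 50 nM THF-abasic TAMRA/BHQ-2 duplex was added to 0.75 nM APE1 preincubated 15 min with compound.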
RECQ1 helicase = qHTS Assay for Inhibitors of RecQ-Like Dna Helicase 1 (RECQ1); ATP-dependent DNA helicase Q1 (Homo sapiens), P46063; RECQ1 DNA unwinding, red fluorescence kinetic read; Potency, µM (series often up to 57.3 µM), without a hit: top-dose activity, negative = inhibition, most hits filed as inhibitors; hit rate 0.54% among 240,000;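 also: plate controls were vehicle for no effect and no enzyme for full effect; nearly all actives have a fitted effect of over 30% in size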
Target sequence (P46063 whole entry, looked up): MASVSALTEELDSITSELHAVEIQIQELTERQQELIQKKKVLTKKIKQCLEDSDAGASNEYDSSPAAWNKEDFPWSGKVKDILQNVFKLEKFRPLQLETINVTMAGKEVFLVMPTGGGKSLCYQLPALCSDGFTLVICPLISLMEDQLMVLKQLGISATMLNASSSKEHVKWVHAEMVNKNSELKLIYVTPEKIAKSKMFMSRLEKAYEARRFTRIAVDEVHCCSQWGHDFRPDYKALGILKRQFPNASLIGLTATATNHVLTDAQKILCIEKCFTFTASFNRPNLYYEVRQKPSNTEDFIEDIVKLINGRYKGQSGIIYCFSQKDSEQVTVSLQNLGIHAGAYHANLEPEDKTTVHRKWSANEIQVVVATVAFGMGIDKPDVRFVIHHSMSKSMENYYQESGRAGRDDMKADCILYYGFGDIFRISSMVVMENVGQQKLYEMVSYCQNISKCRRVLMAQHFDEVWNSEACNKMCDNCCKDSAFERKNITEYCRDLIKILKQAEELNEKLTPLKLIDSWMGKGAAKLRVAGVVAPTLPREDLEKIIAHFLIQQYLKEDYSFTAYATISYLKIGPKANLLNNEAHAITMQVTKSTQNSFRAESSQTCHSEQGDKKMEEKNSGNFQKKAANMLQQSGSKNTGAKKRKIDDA
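RECQ1T1 50 nM; forked duplex (20 bp + 30-nt ss tails) 200 nM, ATP 2 mM final; pH 8.0, 2 mM MgCl2, 2.5 ug/ml poly(dI-dC); 15 min compound preincubation; discontinuous kinetic read over 2 h at RT.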
KDM4E inh = qHTS Assay for Inhibitors of Human Jumonji Domain Containing 2E (JMJD2E); Lysine-specific demethylase 4E (Homo sapiens), B2RXH2; JMJD2E catalytic domain, FDH-coupled NADH fluorescence (FDH is formaldehyde dehydrogenase); Potency, µM (titrated, usually from 57.1 µM), for inactives: top-dose activity change, negative = inhibition, actives largely listed as inhibitors; hit rate 1.6% among 230,000; AID 2147, 2009; active = well fitted inhibition curve with a large enough effect, not every such curve was filed as active; inconclusive = small, poorly fitted or top-dose-only effect, or another doubt; inactive = no such curve, though single readings can be large or run the other way;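 also: 0% = wells with enzyme and -100% = buffer wells without enzyme; nearly all actives have a fitted effect of over 50% in size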
GCN5L2 inh = qHTS Assay for Inhibitors of GCN5L2; hit rate 0.21% among 390,000; Potency, µM (highest dose often 58.9 µM), inactives show at the highest dose activity change, negative = inhibition, most hits filed as inhibitors; AID 504327, 2011; Histone acetyltransferase KAT2A (Homo sapiens), Q92830; GCN5L2 HAT assay, ThioGlo1 CoA-SH fluorescence
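GCN5L2 (20 nM) in 50mM HEPES pH 7.5, 0.1mM EDTA, 0.01% Tween-20 preincubated 15 min with compounds at room temperature. Reaction started with H3(1-25) 75uM, acetyl-CoA 70uM, ThioGlo1 50uM; CoA-thiol fluorescence (Ex340/Em540) read at 0 and 20 min.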
BLM inh = qHTS Assay for Inhibitors of Bloom's syndrome helicase (BLM). hit rate 0.2% among 350,000. Potency, µM (top dose mostly 56.1 µM), for inactives: at the highest dose activity change, negative = inhibition, hits mostly inhibitors. RecQ-like DNA helicase BLM (Homo sapiens), P54132. recombinant BLM DNA unwinding, fluorescence dequenching;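 also: plate controls were vehicle for no effect and no enzyme for full effect; nearly all actives have a fitted effect of over 35% in size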
DNA dye displace = Counterscreen for APE1 Inhibitors: Fluorescent Dye Displacement Assay; hit rate 7% among 480; shares compounds with APE1 inh-1; Potency, µM (titrated, usually from 28.5 µM), for the others: at the top dose activity change, negative = inhibition, usual class: inhibitors; DNA fluorescent dye displacement counterscreen, fluorescence;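 also: loss of thiazole orange fluorescence as the dye is displaced from duplex DNA; 0% = ThO with dsDNA and no compound and -100% = ThO without dsDNA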
Endo IV inh = Counterscreen for APE1 Inhibitors: qHTS Assay for Inhibitors of Endonuclease IV. shares compounds with APE1 inh-1. E. coli Endo IV, fluorogenic AP-site DNA cleavage. Potency, µM (top dose mostly 27.1 µM), for the others: at the highest dose activity change, negative = inhibition, most hits filed as inhibitors. hit rate 4% among 560;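 also: plate controls were uninhibited enzyme wells for no effect and no enzyme buffer wells for full effect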
APE1 inh-2 = Confirmation qHTS Assay for Inhibitors of the Human Apurinic/apyrimidinic Endonuclease 1 (APE1) | shares compounds with APE1 inh-1 | purified APE1, fluorogenic abasic-site DNA cleavage | Potency, µM (highest dose often 57.1 µM), for inactives: at the top dose activity change, negative = inhibition, usual class: inhibitors | hit rate 44% among 750 | AID 2572, 2010; also: nearly all actives have a fitted effect of over 30% in size
APE1 FP = qHTS FP-Based Assay for Inhibitors of the Human Apurinic/apyrimidinic Endonuclease 1 (APE1) | shares compounds with APE1 inh-1 | APE1 binding to TAMRA-labelled double-stranded DNA, fluorescence polarization displacement | Potency, µM (top dose mostly 28.5 µM), for the others: top-dose activity, negative = inhibition, most hits filed as inhibitors | hit rate 7% among 480 | AID 2573, 2010
* = called active by the depositor; i = inactive; ? = inconclusive; / = not tested or not shown; ! = not active in a repeat; [ ] = dose if it differs, or a comment. The sample as a whole holds a higher share of hits than the screen did. Unless noted, calls follow the shape of the dose curve; as a rule, active = well fitted curve in the direction sought with a large enough effect; inconclusive = small, poorly fitted or top-dose-only effect, or another doubt; inactive = no such curve, though single readings can be large; an effect the other way counts as inactive or inconclusive. Unless noted, % is scaled to controls: 0 for no effect and ±100 for the full control effect; potency is read from the fitted curve at half-maximal effect.

SMILES	L3MBTL1 block	APE1 inh-1	RECQ1 helicase	KDM4E inh	GCN5L2 inh	BLM inh	Endo IV inh	APE1 inh-2	others
O=C(CSc1nc2cc(Cl)c(Cl)cc2[nH]1)c1ccc2c(c1)OCO2	-15%	?	-2%	-25%	-4%	-15%	-2%	?	DNA dye displace=36%;APE1 FP=10%
O=[N+]([O-])c1ccc(Nc2ccccc2)c2nonc12	/	15%	/	/	-3%	-14%	/	/
O=C([O-])[C@@H]1[O][Sb+]([O][Sb+]2[O][C@H]([C@H](O)CO)[C@H](O)[C@H](C(=O)[O-])[O]2)[O][C@H]([C@H](O)CO)[C@@H]1O	/	-3%	-13%	/	31%	-9%	/	/
NC(=O)c1oc2ccccc2c1NC(=O)c1nc2ccccc2s1	-1%	-2%	-2%	?	-5%	-13%	/	?
COc1ccc(-c2coc3cc(O)ccc3c2=O)c(O)c1O	/	3.2µM*	4µM*	11µM*	?	-23%	37%[57.1 µM]	-87%
COc1cccc(-c2ccc3ncnc(NCc4cccc(F)c4)c3c2)c1	7%	13%	/	/	-7%	/	/	/
CC1=C(C#N)c2nc(N)c(C#N)c(C)c2/C1=C\c1ccc(-c2ccccc2C(=O)O)o1	16µM*	25µM*	11µM*	?	?	-9%	15%	14µM*	DNA dye displace=11µM*;APE1 FP=13µM*
Cc1ccc(C(=O)O)cc1-n1c(C)cc(C=O)c1C	?	?	i	10%	-3%	-4%	/	?
O=C(NC1CCN(C(=O)c2ccccc2Br)CC1)c1ccccc1	/	21%	/	/	6%	0%	/	/
C[C@@H]1OC(OC2CC[C@@]3(C)C(CC[C@@]4(C)C3CC=C3C5CC(C)(C)CC[C@]5(C(=O)OC5OCC(O)[C@@H](O)[C@@H]5OC5O[C@@H](C)[C@H](O[C@H]6OC(CO)C(O)C(O)C6O)C(O)C5O)C(O)C[C@@]34C)C2(C)C)C(O)C(O)[C@H]1OC1OCC(O)C(O)[C@H]1O (some centres undefined)	/	28µM*	-17%	-14%	-5%	0%	0%[57.1 µM]	32µM*	DNA dye displace=-1%[57.1 µM];APE1 FP=8%[57.1 µM]
Nc1ccc(N)c(C(=O)O)c1	/	1.3µM*	11µM*	-6%	7.9µM*	5.6µM*	/	2.2µM*
C/C(=N\NC(=O)c1cccc(N/N=C(\C)c2ccco2)c1)c1ccco1	-29%	-8%	-7%	-5%	-19%	-8%	/	/
COc1cccc(/C=C2\SC(=O)NC2=O)c1OCc1ccc(C(=O)O)cc1	2%	?	i	-6%	-3%	-1%	/	-22%
CCCC[C@H](NC(C)=O)C(=O)N[C@@H](CCC(=O)O)C(=O)N[C@@H](Cc1cnc[nH]1)C(=O)N[C@H](Cc1ccccc1)C(=O)N[C@@H](CCCN=C(N)N)C(=O)N[C@H](Cc1c[nH]c2ccccc12)C(=O)NCC(N)=O	/	-5%	12%	/	-3%	3%	/	/
CC1CC(=O)c2c(cc3c(-c4c(O)cc(O)c5c(O)c6c(cc45)OC(C)CC6=O)c(O)cc(O)c3c2O)O1 (centres undefined)	0.63µM*	?	18µM*	8.9µM*	?	-21%	?	?	DNA dye displace=4.5µM*;APE1 FP=-12%
Cc1ccc(N(CC(=O)NCc2ccc3c(c2)OCO3)C(=O)c2csnn2)cc1	/	56%	/	/	-3%	-1%	/	/
CCOC(=O)C1CCN(c2c(NCCN3CCN(c4ccccc4)CC3)c(=O)c2=O)CC1	?	0%	-3%	4%	-1%	-1%	/	/
NN1C(=O)/C(=C\c2ccco2)SC1=S	25µM*	14µM*	?	?	-19%	?	4%	?	DNA dye displace=-11%;APE1 FP=1%
O=c1cc(CSc2nnc(COc3cccc4ccccc34)o2)c2ccccc2[nH]1	/	1%	-11%	?	-7%	0%	/	/
Cc1nc(N=Nc2ccc(S(=O)(=O)O)cc2S(=O)(=O)O)c(COP(=O)(O)O)c(C=O)c1O	/	32µM*!	-3%	?	?	-4%	-1%[57.1 µM]	-6%
COC(=O)Cc1c(C)nc2nc(NCc3ccc(Br)cc3)[nH]n2c1=O	/	/	/	/	-1%	4%	/	/
O=C(Nc1nnc(C23CC4CC(CC(C4)C2)C3)s1)c1ccc(N2C(=O)CCC2=O)cc1	?	10µM*	-17%	8%	?	-3%	/	-23%
CO/N=C(\C(=O)N[C@@H]1C(=O)N2C(C(=O)O)=C(COC(C)=O)CS[C@@H]12)c1csc(N)n1	/	/	-2%[25.9 µM]	-6%[25.5 µM]	0%	-10%	23%[57.1 µM]	28µM*	DNA dye displace=-6%[57.1 µM];APE1 FP=-12%[57.1 µM]
N#C/C(=C/c1cccn1-c1cccc(C(=O)O)c1)c1ccc(F)cc1	?	25µM*	-1%	8%	-22%	-14%	12%	?	DNA dye displace=7%;APE1 FP=-23%
COc1ccc(N(CC(=O)NCc2ccco2)S(=O)(=O)c2ccc(C)cc2)cc1OC	/	-7%	/	/	0%	-2%	/	/
CCOC(=O)c1ccc(NC(=O)C2COc3ccccc3O2)cc1 (centres undefined)	4%	16%	/	/	-2%	-12%	/	/
O=C(O)CC[C@@H](C(=O)O)N1C(=O)c2ccccc2C1=O	/	?	-5%	?	-12%	0%	6%	?	DNA dye displace=-4%;APE1 FP=-2%
NC(=O)C1CCN(C2CC(=O)NC2=O)CC1 (centres undefined)	?	?	-3%	10%	-5%	-3%	-1%	?	DNA dye displace=-5%;APE1 FP=9%
